Compound activity as filed in PubChem.
A selection: hits, their analogues and other compounds. The true share with any hit is near 4.7%.
S2 tox: Viability Counterscreen for Primary qHTS for Inhibitors of ATXN expression. S2 cells (HEK-293 line with an ATXN2-luciferase reporter) viability, CellTiter-Fluor protease fluorescence, 24 h. Potency, µM (doses to about 56.7 µM), most hits filed as cytotoxic. 400,000 compounds, 0.49% hits; note: potency is the fitted concentration of half-maximal effect; nearly all actives have a fitted effect of over 40% in size
D3 antag: qHTS of D3 Dopamine Receptor Antagonist: qHTS; D(3) dopamine receptor (Homo sapiens), P35462; D3R cells, DiscoveRx beta-arrestin luminescence, antagonist mode; stronger effect = lower value; max response, negative = inhibition, %; 360,000 compounds, 2.5% hits; AID 652054, 2013; in the data active = max response below about -50%; inconclusive = no clear call, values can overlap the other calls; note: % is set by controls: 0 for no effect and ±100 for the full control effect
Target sequence (P35462 whole entry, looked up): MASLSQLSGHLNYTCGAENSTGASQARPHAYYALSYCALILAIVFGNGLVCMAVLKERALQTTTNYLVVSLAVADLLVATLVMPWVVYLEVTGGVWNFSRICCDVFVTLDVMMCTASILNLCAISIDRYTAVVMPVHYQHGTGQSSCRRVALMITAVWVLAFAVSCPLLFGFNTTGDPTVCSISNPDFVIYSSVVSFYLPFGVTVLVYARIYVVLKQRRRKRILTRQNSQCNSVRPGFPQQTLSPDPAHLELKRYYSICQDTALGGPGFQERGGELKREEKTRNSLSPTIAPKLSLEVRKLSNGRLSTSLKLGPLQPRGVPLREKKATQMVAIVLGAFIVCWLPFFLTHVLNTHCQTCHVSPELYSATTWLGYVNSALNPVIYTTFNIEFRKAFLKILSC
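Cells plated overnight at 1500 cells/well, then exposed to library compounds with dopamine controls for 90 minutes at 37 degrees C. DiscoveRx reagent added for 30–60 minutes at room temperature; luminescence read, quantitative HTS format.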
TGFb inhibitor: qHTS for Inhibitors of TGF-b. HepG2 CAGA-GFP TGF-b/SMAD3 reporter, GFP fluorescence, 18 h; TGF-beta stimulated, 500 pg/mL final. Potency, µM (titrated, usually from 46.1 µM), for inactives: top-dose activity, negative = inhibition, hits mostly inhibitors. 410,000 compounds, 1.2% hits. AID 588855, 2011; note: potency is the fitted concentration of half-maximal effect; % is set by controls: 0 for no effect and ±100 for the full control effect; nearly all actives have a fitted effect of over 65% in size
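Per well, imaged GFP fluorescence of HEPG2 CAGA-GFP cells gives the signal; cells get compound, then TGF-beta (500 pg/mL final), 18 h at 37 degrees C; %Activity versus -TGF-beta and +DMSO controls.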
DRD3 agonist: qHTS of D3 Dopamine Receptor Agonist: qHTS | D(3) dopamine receptor (Homo sapiens), P35462 | D3R DiscoveRx beta-arrestin cells, luminescence, 90 min | max activation, % | 410,000 compounds, 0.58% hits; in the data active = max activation above about 30%; note: 0% is about no effect
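Cells at 1500/well, incubated overnight, then treated with pinned compounds (dopamine as control) for 90 min at 37 degrees C. DiscoveRx reagent added for 30 - 60 minutes at room temperature; luminescence read.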
HepG2 tox: qHTS for Inhibitors of TGF-b: Cytotox Counterscreen | 410,000 compounds, 0.76% hits | Potency, µM (titrated, usually from 46.1 µM), inactives show at the highest dose activity change, negative = cytotoxicity, actives largely listed as cytotoxic | HepG2 CAGA-GFP viability, ATP luminescence, 18 h | AID 588856, 2011; note: potency is the fitted concentration of half-maximal effect
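CellTiter-Glo luminescence gave cytotoxicity after 18 hours at 37 degrees C. The cells were HepG2 CAGA-GFP in 1% FBS DMEM, stimulated with 500 pg/mL TGF-beta after compound addition. %Activity was normalised to no-cell wells (complete cell-killing) and DMSO (no toxicity), and curves were fitted and classified.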
ATXN2 expr inh: Primary qHTS for Inhibitors of ATXN expression | HEK-293 ATXN2-luciferase reporter, luminescence, 24 h | Potency, µM (titrated, usually from 57 µM), inactives show at the top dose activity change, negative = inhibition, actives largely listed as inhibitors | 360,000 compounds, 0.72% hits | AID 1745845, 2022; note: potency is the fitted concentration of half-maximal effect; % is set by controls: 0 for no effect and ±100 for the full control effect; nearly all actives have a fitted effect of over 55% in size
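qHTS (up to 57 uM final) was run with 24 h compound exposure of reporter cells at 37 °C. Each well was multiplexed: SteadyGlo luminescence measured ATXN2-luciferase expression after a fluorogenic Gly-Phe-AFC viability readout (25 uM final).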
Starred values were filed as active, the others as inactive; i = inactive; ? = inconclusive; . = not tested or not shown. Unless noted, calls come from the whole dose curve; as a rule, active = well fitted curve in the direction sought with a large enough effect; inconclusive = small, poorly fitted or top-dose-only effect, or another doubt; inactive = no such curve, though single readings can be large; an effect the other way counts as inactive or inconclusive.

SMILES	S2 tox	D3 antag	TGFb inhibitor	DRD3 agonist	HepG2 tox	ATXN2 expr inh
CC1(C)S[C@@H]2[C@H](NC(=O)C(N)c3ccccc3)C(=O)N2[C@H]1C(=O)O (stereo partly specified)	i	.	.	.	.	.
CCOC(=O)Cn1c(=S)[nH]c2c(oc3ccc(Cl)cc32)c1=O	i	-68*	0%	0	-20%	-12%
CC(=O)Nc1ccc(/C=C/c2ccccn2)cc1	.	.	-26%	.	-10%	.
COc1cccc(CN(C)C(=O)c2cnn(-c3ncc4c(n3)-c3ccccc3CCC4)c2C)c1	i	.	.	.	.	.
CCOc1ccccc1C(=O)N(Cc1cccs1)c1ccc(Cl)cc1	?	.	18µM*	-10	-97%	0%
Cn1nnnc1SCCCNCc1cccc(OCc2ccccc2Cl)c1	?	.	10µM*	-14	-81%	?
COc1ccc(OC)c(NC(=O)CSc2nnc3ccc4ccccc4n23)c1	?	.	-3%	6	-7%	-1%
COc1ccc(-c2nnc3n2N=C(C)CS3)cc1	i	-4	2%	1	-14%	8%
CSC(=S)NN=C(C)c1cccc(C)n1	?	-21	?	-2	-63%	?
O=C1C=CC(=O)c2c1ccc1c2ccc2ccccc21	i	.	.	.	.	.
COc1ccc(Cn2c(SCc3cc(C)ccc3C)nc3cc(OC)c(OC)cc3c2=N)cc1	.	0	-4%	44*	10µM*	.
O=C(COC(=O)CC1CCCC1)Nc1ccc(Cl)cn1	i	10	3%	4	-4%	1%
Cc1ccc(C)c(N2CCN(CCCNC(=O)c3cnn(-c4ccccc4Cl)c3C3CCN(C(=O)OC(C)(C)C)CC3)CC2)c1	.	.	?	-20	-112%	.
CC(=O)Nc1cccc(C(=O)/C=C/c2ccc(Br)cc2)c1	.	-18	?	1	-38%	?
Cc1n[nH]c(C)c1Sc1ccccc1[N+](=O)[O-]	i	13	27%	2	2%	6%
O=C(/C=C/NNC(=O)c1ccccc1)c1ccc(Br)cc1	i	-77*	0%	-14	-91%	?
Cc1cc(/C=N/n2cnnc2)c(C)n1-c1ccc(OCc2ccc(Cl)cc2)cc1	?	-20	?	3	-24%	-19%
Nc1ccc2c(c1)[nH]c(=O)c1ccccc12	i	4	-16%	-13	-3%	1%
S=C(Nc1ccccc1Cl)NC1CCN(Cc2ccccc2)CC1	i	-84*	-34%	-7	-41%	-13%
CCN(CCNCC(O)COc1ccccc1C(C)C)c1cccc(C)c1 (stereo unspecified)	.	-16	?	-7	16µM*	?
NC(=O)C1CCN(C2=C(NS(=O)(=O)c3ccc(Br)cc3)C(=O)c3ccccc3C2=O)CC1	?	-25	?	-7	-98%	?
O=C(Nc1ccccc1Br)C(Cc1ccccc1)NS(=O)(=O)c1cccc2nsnc12 (stereo unspecified)	i	.	-29%	-11	-3%	-20%
CN1CCN(Cc2ccc(-c3ccc(Cl)cc3)o2)CC1	?	-71*	11%	-19	-21%	-18%
O=C(O)c1cccc(NS(=O)(=O)c2ccc3c(c2)C(=O)c2ccccc2C3=O)c1	i	1	1%	-12	11%	.
C#CCN(C[C@@H]1[C@@H](OC(=O)NCCCCCC)[C@@H](OC(=O)NCCCCCC)Cn2c(=O)ccc(=O)n21)S(=O)(=O)c1ccc(C)cc1	4µM*	-23	6.3µM*	2	6.3µM*	3.5µM*
SMILES	S2 tox	D3 antag	TGFb inhibitor	DRD3 agonist	HepG2 tox	ATXN2 expr inh
Cc1cc(-c2cc(F)cc3c2OC(CNC(=O)CCn2cncn2)C3)ccc1F (stereo unspecified)	i	.	.	.	.	.
OC(COC(c1ccc(Cl)cc1)c1ccc(Cl)cc1)CN1CCCC1 (stereo unspecified)	i	?	8%	-5	-71%	?
Nc1c(Br)cc(/C=C/c2ccnc3ccccc23)cc1Br	.	.	?	.	-27%	.
O=C(Nc1cccc(C(=O)OCc2cc(=O)n3c4c(sc3n2)CCCC4)c1)c1cccc(Cl)c1	.	.	11%	3	7%	.
O=C(CNC(=O)C(c1ccccc1)c1ccccc1)N/N=C/c1ccc(O)cc1O	?	19	?	33*	17%	.
CCCSc1ncc(Cl)c(C(=O)N(Cc2ccccc2)c2ccc(OC)cc2)n1	.	.	.	-10	-27%	.
CCN(CC)C(=O)Cn1c(=O)cc(C)c2c(C)nn(C)c21	i	.	2%	-2	3%	-7%
COC(=O)CNC(c1ccccc1)c1cc(Br)ccc1NC(=O)CCN1CCOCC1 (stereo unspecified)	?	-8	18µM*	0	22µM*	.
COC(=O)C1CCN(Cc2ccc3c(c2)CN(C(=O)c2ncc(C)[nH]2)CCO3)CC1	i	.	.	.	.	.
O=C(c1cn(CCOc2ccccc2F)c2ccccc12)C1CCCCC1	i	.	0%	7	-5%	7%
Cc1ccccc1CN1Cc2cccc3c2[C@H](C=CC3)CC1=O	.	.	?	.	-4%	.
COC(=O)[C@@H]1C[C@H](NC(=O)c2cc(C(F)(F)F)ccc2Cl)CN1Cc1cccc(O)c1	i	.	.	.	.	.
CNC(=O)COc1ncnc2sc(C)c(C)c12	i	0	15%	-12	10%	-4%
COc1cc(/C=C2\SC(=O)N(CC(=O)Nc3ccccc3F)C2=O)cc(Cl)c1O	i	154	34%	59*	-21%	?
